Of roughly 8,800 targets only a part is listed; those with a hit were picked by preference. About 0.5% of all pairs of compound and target were hits. A number with no mark means an inactive call.
Assays:
Assay in all cases: log2 fold change, soluble protein after heating vs DMSO (PISA); higher = thermal stabilisation; K562 lysate, 10 uM; active = over 0.2 and 3.5 SD of the protein, either way, in both replicates (recomputed)
[1] = compound: NCC(=O)Nc1ccc(-n2nc(C(F)(F)F)cc2-c2ccc3c(ccc4ccccc43)c2)cc1
How it was run: (§1)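 Quantification was by TMTpro 16plex LC-MS/MS with equalised channel sums, applied to the supernatant after 21,000xg for 90 min. Samples were crude K562 extract at 1 mg/mL protein in PBS pH 7.4 with 1 mM MgCl2, treated with 10 μM compound for 30 min, heated for 3 min across 48°C-58°C, pooled and brought to 0.5% NP-40 at 4°C. Values are log-two fold changes in thermal stability relative to solvent controls, from duplicates.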

[2] = compound: O=C(CCCCCCC(=O)Nc1ccccc1)NO [vorinostat]
How it was run: as §1

[3] = compound: O=C(O)c1ccc2c(c1)nc(Nc1cccc(Cl)c1)c1ccncc12 [silmitasertib]
How it was run: as §1

[4] = compound: O=C1NC(=O)C(c2cnc3ccccn23)=C1c1cn2c3c(cc(F)cc13)CN(C(=O)N1CCCCC1)CC2
How it was run: as §1

[5] = compound: c1cn2cc(-c3ccc4cn[nH]c4c3)nc(Nc3ccc(N4CCOCC4)cc3)c2n1 [entospletinib]
How it was run: as §1

SASS6 (UniProt Q6UVJ0)
Sequence of UniProt Q6UVJ0 (Q6UVJ0 whole entry, looked up): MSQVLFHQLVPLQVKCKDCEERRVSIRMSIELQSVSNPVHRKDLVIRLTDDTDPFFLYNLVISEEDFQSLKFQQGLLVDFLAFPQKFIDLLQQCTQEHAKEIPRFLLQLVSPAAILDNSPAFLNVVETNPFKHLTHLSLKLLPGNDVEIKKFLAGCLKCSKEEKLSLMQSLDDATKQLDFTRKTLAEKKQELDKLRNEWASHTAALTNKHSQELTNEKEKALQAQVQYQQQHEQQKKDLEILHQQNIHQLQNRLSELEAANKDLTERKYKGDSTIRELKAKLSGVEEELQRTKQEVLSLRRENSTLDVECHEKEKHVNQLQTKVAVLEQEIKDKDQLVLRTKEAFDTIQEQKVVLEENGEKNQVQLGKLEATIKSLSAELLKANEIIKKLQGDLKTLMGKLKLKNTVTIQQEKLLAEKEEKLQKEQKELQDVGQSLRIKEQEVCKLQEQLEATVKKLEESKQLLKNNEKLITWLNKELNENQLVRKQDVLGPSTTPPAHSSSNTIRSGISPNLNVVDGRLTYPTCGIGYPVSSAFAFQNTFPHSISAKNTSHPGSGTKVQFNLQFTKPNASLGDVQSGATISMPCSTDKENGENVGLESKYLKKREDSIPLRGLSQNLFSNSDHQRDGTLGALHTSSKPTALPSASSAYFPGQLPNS
log2 fold change [1]: 0.015 | log2 fold change [2]: -0.381 (active) | log2 fold change [3]: 0.012 | log2 fold change [4]: 0.021 | log2 fold change [5]: 0.003

REL isoform 2 (UniProt Q04864)
Sequence of UniProt Q04864 (Q04864 whole entry, looked up): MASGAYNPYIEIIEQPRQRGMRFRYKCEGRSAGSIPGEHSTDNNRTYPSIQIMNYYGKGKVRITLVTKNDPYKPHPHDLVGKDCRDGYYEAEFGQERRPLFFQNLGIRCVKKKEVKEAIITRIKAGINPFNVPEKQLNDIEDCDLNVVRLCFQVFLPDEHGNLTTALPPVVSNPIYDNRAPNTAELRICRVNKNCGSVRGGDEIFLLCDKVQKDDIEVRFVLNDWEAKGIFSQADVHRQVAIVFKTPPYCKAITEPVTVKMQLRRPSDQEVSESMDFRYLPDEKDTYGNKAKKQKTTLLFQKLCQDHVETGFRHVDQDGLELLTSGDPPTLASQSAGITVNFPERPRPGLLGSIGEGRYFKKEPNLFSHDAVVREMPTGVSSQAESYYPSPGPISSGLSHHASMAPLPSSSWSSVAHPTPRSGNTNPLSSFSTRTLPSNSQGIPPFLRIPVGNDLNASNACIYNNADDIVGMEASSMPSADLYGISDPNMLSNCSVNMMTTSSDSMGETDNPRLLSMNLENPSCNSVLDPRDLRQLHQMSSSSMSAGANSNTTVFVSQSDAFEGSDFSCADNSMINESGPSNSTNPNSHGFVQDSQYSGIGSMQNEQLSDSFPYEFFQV
log2 fold change [1]: -0.052 | log2 fold change [2]: -0.351 (active) | log2 fold change [3]: 0.07 | log2 fold change [4]: -0.004 | log2 fold change [5]: 0.019

RDH10 (UniProt Q8IZV5)
Sequence of UniProt Q8IZV5 (Q8IZV5 whole entry, looked up): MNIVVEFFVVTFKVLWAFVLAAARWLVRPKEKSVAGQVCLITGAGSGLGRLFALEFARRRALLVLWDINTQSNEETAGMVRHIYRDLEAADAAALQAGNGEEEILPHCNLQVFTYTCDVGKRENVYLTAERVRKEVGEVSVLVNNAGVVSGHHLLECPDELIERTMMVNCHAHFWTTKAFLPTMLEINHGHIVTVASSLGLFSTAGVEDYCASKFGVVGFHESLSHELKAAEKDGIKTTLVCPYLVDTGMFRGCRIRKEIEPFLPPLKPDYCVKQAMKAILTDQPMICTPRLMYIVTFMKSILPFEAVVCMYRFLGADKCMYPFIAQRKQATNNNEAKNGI
log2 fold change [1]: -0.038 | log2 fold change [2]: -0.007 | log2 fold change [3]: 0.006 | log2 fold change [4]: -0.042 | log2 fold change [5]: 0.162

SERINC3 (UniProt Q13530)
Sequence of UniProt Q13530 (Q13530 whole entry, looked up): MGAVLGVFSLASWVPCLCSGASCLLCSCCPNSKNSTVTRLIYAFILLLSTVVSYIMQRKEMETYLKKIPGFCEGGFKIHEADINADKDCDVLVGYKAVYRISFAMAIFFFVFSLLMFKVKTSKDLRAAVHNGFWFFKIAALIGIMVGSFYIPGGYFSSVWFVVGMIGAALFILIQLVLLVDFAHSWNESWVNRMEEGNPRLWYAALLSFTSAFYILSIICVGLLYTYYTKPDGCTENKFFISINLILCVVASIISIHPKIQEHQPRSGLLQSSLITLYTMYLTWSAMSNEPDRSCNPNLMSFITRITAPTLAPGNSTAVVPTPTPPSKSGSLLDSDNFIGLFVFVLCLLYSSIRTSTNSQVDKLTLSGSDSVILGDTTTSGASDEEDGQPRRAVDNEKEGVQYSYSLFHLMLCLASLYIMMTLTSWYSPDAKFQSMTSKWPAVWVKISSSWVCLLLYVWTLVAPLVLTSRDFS
log2 fold change [1]: -0.027 | log2 fold change [2]: 0.019 | log2 fold change [3]: -0.012 | log2 fold change [4]: 0.017 | log2 fold change [5]: 0.024

SEC61G (UniProt P60059)
Sequence of UniProt P60059 (P60059 whole entry, looked up): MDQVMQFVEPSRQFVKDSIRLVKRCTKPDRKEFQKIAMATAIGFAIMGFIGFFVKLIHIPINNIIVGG
log2 fold change [1]: -0.047 | log2 fold change [2]: 0.005 | log2 fold change [3]: 0.013 | log2 fold change [4]: 0.232 | log2 fold change [5]: -0.034

RAPGEF2, A0A2R8YGD3
log2 fold change [1]: -0.041 | log2 fold change [2]: 0.2 | log2 fold change [3]: -0.007 | log2 fold change [4]: 0.015 | log2 fold change [5]: -0.046

RPS6KA5 (UniProt O75582)
Sequence of UniProt O75582 (O75582 whole entry, looked up): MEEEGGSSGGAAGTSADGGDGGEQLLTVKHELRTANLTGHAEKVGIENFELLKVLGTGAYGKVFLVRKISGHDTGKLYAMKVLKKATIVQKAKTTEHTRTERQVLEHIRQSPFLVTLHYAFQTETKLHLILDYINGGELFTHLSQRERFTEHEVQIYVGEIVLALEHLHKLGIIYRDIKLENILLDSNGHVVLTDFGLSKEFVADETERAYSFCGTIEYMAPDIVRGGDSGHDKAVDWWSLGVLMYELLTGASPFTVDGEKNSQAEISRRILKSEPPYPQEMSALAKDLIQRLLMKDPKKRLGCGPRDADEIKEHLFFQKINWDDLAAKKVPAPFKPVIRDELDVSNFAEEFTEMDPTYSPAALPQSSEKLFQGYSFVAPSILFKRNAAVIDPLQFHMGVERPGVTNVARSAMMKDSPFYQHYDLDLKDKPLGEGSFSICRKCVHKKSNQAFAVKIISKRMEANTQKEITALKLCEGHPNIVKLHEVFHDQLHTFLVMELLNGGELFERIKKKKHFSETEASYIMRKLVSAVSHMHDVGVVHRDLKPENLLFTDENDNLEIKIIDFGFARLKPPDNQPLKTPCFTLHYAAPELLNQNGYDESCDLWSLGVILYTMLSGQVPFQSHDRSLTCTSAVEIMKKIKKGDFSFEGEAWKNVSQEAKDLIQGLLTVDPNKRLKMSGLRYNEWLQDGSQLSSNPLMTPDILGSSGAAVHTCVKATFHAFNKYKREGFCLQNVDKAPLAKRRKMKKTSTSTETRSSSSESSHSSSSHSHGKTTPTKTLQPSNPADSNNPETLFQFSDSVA
log2 fold change [1]: -0.025 | log2 fold change [2]: -0.189 | log2 fold change [3]: 0.034 | log2 fold change [4]: -0.303 | log2 fold change [5]: -0.007

RASA3 (UniProt Q14644)
Sequence of UniProt Q14644 (Q14644 whole entry, looked up): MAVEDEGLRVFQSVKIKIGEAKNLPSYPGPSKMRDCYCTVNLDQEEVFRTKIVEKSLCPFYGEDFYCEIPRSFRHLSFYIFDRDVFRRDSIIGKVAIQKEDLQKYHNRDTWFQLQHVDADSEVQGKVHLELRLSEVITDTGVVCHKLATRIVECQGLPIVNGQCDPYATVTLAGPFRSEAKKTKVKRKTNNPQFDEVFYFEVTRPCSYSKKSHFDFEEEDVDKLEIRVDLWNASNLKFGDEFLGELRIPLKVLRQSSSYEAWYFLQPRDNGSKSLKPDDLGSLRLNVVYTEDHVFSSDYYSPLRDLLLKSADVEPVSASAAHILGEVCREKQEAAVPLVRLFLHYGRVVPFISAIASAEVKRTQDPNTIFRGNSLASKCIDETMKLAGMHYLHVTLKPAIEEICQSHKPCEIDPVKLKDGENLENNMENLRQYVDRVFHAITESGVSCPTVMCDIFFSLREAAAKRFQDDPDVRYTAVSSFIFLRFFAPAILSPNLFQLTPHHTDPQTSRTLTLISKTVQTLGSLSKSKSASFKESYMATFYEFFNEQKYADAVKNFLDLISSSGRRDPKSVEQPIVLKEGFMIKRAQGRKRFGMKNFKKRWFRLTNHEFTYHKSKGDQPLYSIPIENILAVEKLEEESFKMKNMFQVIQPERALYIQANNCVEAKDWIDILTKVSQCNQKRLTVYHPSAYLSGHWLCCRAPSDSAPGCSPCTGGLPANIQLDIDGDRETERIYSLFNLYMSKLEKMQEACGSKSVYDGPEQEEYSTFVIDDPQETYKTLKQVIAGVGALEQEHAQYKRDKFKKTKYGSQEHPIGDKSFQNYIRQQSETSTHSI
log2 fold change [1]: -0.022 | log2 fold change [2]: -0.361 (active) | log2 fold change [3]: -0.08 | log2 fold change [4]: -0.015 | log2 fold change [5]: 0.017

RAI14 isoform 2 (UniProt Q9P0K7)
Sequence of UniProt Q9P0K7 (Q9P0K7 whole entry, looked up): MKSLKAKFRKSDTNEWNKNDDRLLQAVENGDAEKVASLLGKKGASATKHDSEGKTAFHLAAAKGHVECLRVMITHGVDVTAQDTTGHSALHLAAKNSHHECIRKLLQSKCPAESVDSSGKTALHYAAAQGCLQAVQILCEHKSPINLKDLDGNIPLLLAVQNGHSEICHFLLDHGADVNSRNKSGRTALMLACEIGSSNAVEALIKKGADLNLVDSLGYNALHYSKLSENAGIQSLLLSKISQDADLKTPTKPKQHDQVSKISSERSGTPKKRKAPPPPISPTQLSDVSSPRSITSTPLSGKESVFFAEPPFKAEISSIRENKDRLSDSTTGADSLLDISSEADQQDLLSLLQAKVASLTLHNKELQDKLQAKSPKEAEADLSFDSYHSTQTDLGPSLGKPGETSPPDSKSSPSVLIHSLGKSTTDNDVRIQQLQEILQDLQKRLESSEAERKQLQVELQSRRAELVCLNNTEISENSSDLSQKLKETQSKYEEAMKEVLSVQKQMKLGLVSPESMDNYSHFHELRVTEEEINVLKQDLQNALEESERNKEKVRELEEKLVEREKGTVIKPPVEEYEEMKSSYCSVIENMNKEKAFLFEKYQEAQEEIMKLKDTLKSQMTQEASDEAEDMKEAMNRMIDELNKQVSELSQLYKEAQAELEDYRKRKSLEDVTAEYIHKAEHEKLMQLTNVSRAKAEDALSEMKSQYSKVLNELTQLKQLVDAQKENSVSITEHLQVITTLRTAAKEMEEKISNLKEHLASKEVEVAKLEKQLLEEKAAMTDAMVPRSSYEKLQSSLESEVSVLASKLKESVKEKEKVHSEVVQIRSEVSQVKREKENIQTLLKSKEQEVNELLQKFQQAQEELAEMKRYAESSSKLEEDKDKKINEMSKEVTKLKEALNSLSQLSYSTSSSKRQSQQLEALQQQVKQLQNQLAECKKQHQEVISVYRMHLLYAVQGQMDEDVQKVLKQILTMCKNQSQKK
log2 fold change [1]: 0.005 | log2 fold change [2]: -0.254 (active) | log2 fold change [3]: 0.022 | log2 fold change [4]: 0.015 | log2 fold change [5]: -0.003

Reference: the supplement of paper PMC10849652
